IMPase cell inh: membrane-permeable compound that blocks inositol monophosphatase; P97697; CHO-M1 cells, IP1 accumulation, HTRF TR-FRET ratio; inhibition (IP1 accumulation), % at 46.1 µM; 120,000 tested, under 10 active; AID 901; active = well fitted curve in the direction sought with a large enough effect in the signal ratio, not every such curve was filed as active; inconclusive = small, poorly fitted or top-dose-only effect, or a change in a side signal; inactive = no such curve, though single readings can be large or run the other way; the % refers to the signal ratio;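 also: cells stimulated with carbachol in lithium chloride buffer; plate controls were DMSO basal wells for no effect and reference inhibitor wells for full effect; higher means more IMPase inhibition seen as more IP1 and lower FRET ratio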
Target sequence (P97697 whole entry, looked up): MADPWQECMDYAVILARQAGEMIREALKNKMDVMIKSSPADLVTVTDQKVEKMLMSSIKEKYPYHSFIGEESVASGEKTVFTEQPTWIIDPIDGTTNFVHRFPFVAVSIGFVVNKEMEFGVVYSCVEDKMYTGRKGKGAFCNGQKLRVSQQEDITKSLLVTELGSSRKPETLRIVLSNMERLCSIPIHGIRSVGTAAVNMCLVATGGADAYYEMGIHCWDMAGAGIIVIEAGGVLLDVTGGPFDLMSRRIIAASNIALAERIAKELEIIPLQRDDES
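Cellular IMPase inhibition is scored as a rise in cytosolic IP1, detected by competitive TR-FRET between d2-labelled IP1 and a europium anti-IP1 antibody. M1-expressing CHO cells were stimulated with carbachol for 30 min at 37C, with lithium (50 mM LiCl) present in the buffer.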
12-hLO inh: blocks human 12-lipoxygenase activity; 150,000 compounds, 0.12% hits; Potency, µM (titrated, usually from 57.1 µM), for inactives: top-dose activity change, negative = inhibition, actives largely listed as inhibitors; purified 12-hLO, xylenol orange hydroperoxide absorbance; also: potency is read from the fitted curve at half-maximal effect; nearly all actives have a fitted effect of over 55% in size
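Xylenol orange chromogenic assay: hydroperoxide from 12hLO oxidises Fe(II), giving red-shifted Fe(III)-XO absorbance. Conditions: 150 nM enzyme, 40 uM arachidonic acid, 25 mM Hepes pH 7.0, 0.01% Triton X-100, 30 min, room temperature.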
NPSR antagonist: antagonists of human neuropeptide S receptor cAMP signaling; AID 1461; CHO-NPSR cells, cAMP TR-FRET, antagonist mode; Q6W5P4; 220,000 compounds, 1% hits; Potency, µM (top dose mostly 38.3 µM), for inactives: at the highest dose activity change, negative = inhibition, actives largely listed as inhibitors; also: potency is read from the fitted curve at half-maximal effect; nearly all actives have a fitted effect of over 50% in size
ALDH1A1 inh: blocks purified human ALDH1A1 activity | Potency, µM (top dose mostly 75.3 µM), inactives show at the top dose activity, negative = inhibition, most hits filed as inhibitors | AID 1030 | Purified ALDH1A1, NADH fluorescence, propionaldehyde substrate | 220,000 compounds, 7.3% hits; active = well fitted inhibition curve with a large enough effect, not every such curve was filed as active; inconclusive = small, poorly fitted or top-dose-only effect, or another doubt; inactive = no such curve, though single readings can be large or run the other way;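 also: potency is read from the fitted curve at half-maximal effect; plate controls were no enzyme wells and a reference inhibitor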
Target sequence (P00352 whole entry, looked up): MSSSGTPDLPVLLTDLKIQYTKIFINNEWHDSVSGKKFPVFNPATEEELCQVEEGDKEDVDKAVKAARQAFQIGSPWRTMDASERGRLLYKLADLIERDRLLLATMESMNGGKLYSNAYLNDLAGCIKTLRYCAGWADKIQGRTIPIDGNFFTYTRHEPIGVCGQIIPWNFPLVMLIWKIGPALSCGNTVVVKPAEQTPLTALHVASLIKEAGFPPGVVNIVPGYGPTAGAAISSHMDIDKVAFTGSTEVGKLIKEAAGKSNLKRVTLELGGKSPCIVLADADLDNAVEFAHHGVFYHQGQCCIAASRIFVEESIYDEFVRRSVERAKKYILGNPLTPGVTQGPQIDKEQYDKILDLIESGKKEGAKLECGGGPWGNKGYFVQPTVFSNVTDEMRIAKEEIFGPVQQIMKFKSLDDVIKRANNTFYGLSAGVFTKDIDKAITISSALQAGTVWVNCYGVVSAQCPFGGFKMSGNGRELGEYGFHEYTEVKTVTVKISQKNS
HPGD block: HPGD (human) dehydrogenase inhibition; P15428; purified HPGD, NADH fluorescence kinetic, PGE2 substrate; Potency, µM, for the others: at the top dose activity change, negative = inhibition, usual class: inhibitors; 150,000 compounds, 4.3% hits; AID 894; active = well fitted inhibition curve with a large enough effect, not every such curve was filed as active; inconclusive = small, poorly fitted or top-dose-only effect, or another doubt; inactive = no such curve, though single readings can be large or run the other way; also: potency is read from the fitted curve at half-maximal effect
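20 nM HPGD preincubated 15 min at room temperature with compound in 50 mM Tris-HCl pH 8, 0.01% Tween 20. Started with 1 mM NAD+ and 30 uM prostaglandin E2; NADH fluorescence (360/450 nm) read 5 times over 30-s intervals, last minus first.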
IMPase Li cell: cell-permeable IMPase inhibitors with lithium potentiation | CHO-M1 cells, IP1 TR-FRET (IP-One), carbachol + lithium | Potency, µM (series often up to 59.4 µM), for the others: at the highest dose activity, negative = IMPase inhibition, usual class: inhibitors | 210,000 compounds, 0.35% hits;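 also: IP1 builds up when IMPase is blocked and the TR-FRET signal falls; potency is read from the fitted curve at half-maximal effect; plate controls were basal vehicle for no effect and high inhibitor control for full effect; nearly all actives have a fitted effect of over 50% in size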
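Steps: plate 2000 CHO-M1 cells per well and culture 16–30 h; add compound and lithium; incubate 30 min, 37C; add d2-IP1 tracer and Eu cryptate anti-IP1 antibody in lysis buffer; read after 10 min at room temperature.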
* hit, by the source's call; u = inconclusive; x = no result given; [ ] = another dose, or the depositor's remark. A selection: hits, their analogues and other compounds. The true share with any hit is near 8.9%. Unless noted, calls follow the shape of the dose curve; as a rule, active = well fitted curve in the direction sought with a large enough effect; inconclusive = small, poorly fitted or top-dose-only effect, or another doubt; inactive = no such curve, though single readings can be large; an effect the other way counts as inactive or inconclusive. Unless noted, % is scaled to controls: 0 for no effect and ±100 for the full control effect.

SMILES	IMPase cell inh	12-hLO inh	NPSR antagonist	ALDH1A1 inh	HPGD block	IMPase Li cell
Cc1[nH]n(-c2nc(-c3ccc(Cl)cc3)cs2)c(=O)c1N=Nc1ccc(O)cc1	x	x	u	-5%	x	20%
CC(C)(C)NC(=O)CSc1nnc(-c2ccco2)n1Cc1ccco1	-2	-1%	-6%[46.1 µM]	0%	1%	14%[38.3 µM]
CCOC(=O)N1CCN(Cc2nc3c(c(=O)[nH]c(=O)n3C)n2CCCc2ccccc2)CC1	6	7%	-18%[46.1 µM]	u	3%	-6%[38.3 µM]
Cc1c(C(=O)O)sc(S(=O)(=O)N2CCNCC2)c1C(=O)O	x	x	2%	u	x	x
O=C(CCc1ccccc1)NNC(=O)Cc1ccc(Cl)cc1	x	x	9%	-3%	x	0%
Cc1ccnn2c(-c3ccccc3)c3c(=O)n(C)c(=O)n(C)c3c12	0	1%	-11%[46.1 µM]	7%	-12%	-4%[38.3 µM]
COc1cccc(/C=C(/C(=O)OCC(=O)NC2CCCCCCC2)c2ccccc2)c1	x	-1%	-38%	-9%	-13%	13%
COc1ccccc1/C=c1\sc2nc(-c3ccco3)nn2c1=O	7	-9%	-8%[46.1 µM]	-6%	-22%	22%[38.3 µM]
Cc1c(C(=O)O)c(O)cc2c1C(=O)c1c(O)c([C@H]3O[C@H](CO)[C@@H](O)[C@H](O)[C@H]3O)c(O)c(O)c1C2=O	u	-3%[0.00818 µM]	x	11µM*	18µM*	57%
O=P(CCCCCCCCCP(=O)(c1ccccc1)c1ccccc1)(c1ccccc1)c1ccccc1	4	u	13µM*	u	-3%	44%[38.3 µM]
CCn1cc(SCC(=O)N2CCc3ccccc32)c2ccccc21	8	-7%	-30%[46.1 µM]	u	-16%	49%[38.3 µM]
O=C1c2cccc3cccc(c23)C(=O)N1OS(=O)(=O)c1ccc(Cl)cc1	x	2%	-19%	u	u	-11%
CCOC(=O)c1ccc(OS(=O)(=O)c2ccccc2)c(OC)c1	x	0%	-9%	-2%	-10%	8%
COc1cccc(/C=C(\CC(=O)O)c2nc3ccccc3s2)c1	x	x	-25%	-3%	x	-4%
Cc1cccc(OCc2nc(C#N)c(N3CC(C)CC(C)C3)o2)c1 (configuration not stated)	11	-10%	-22%[46.1 µM]	-15%	-24%	19%[38.3 µM]
CCOc1ccc(N2C(=O)CC(N(CCc3ccccc3)C(=O)/C=C/C(=O)O)C2=O)cc1 (configuration not stated)	x	x	13%	u	x	11%
Cc1oc(-c2ccccc2F)nc1CS(=O)CC(=O)NCc1cccs1 (configuration not stated)	0	7%	-7%[46.1 µM]	-3%	-6%	-8%[38.3 µM]
COc1ccc(Cl)cc1NC(=O)CN(C)C1CCCCC1	6	-3%	-22%[46.1 µM]	0%	-15%	9%[38.3 µM]
CC(C)c1[nH]c(=O)c(C#N)c2c1COC(C)(C)C2	-10	0%	-10%[46.1 µM]	-38%	-30%	4%
COC(=O)CN(C)C1CC(=O)N(c2ccc(Cl)cc2)C1=O (configuration not stated)	-11	-6%	-6%[46.1 µM]	3.2µM*	-22%	6%[38.3 µM]
Cc1cc(C=C2C(=O)c3ccccc3C2=O)c(C)n1-c1ccc(Cl)cc1	8	6%	-13%[46.1 µM]	2.2µM*	-10%	5%
Cc1ccc(O)c(-c2cc(C(=O)Nc3ccc(S(=O)(=O)Nc4nc(C)cc(C)n4)cc3)[nH]n2)c1	x	0%	-25%	3%	0.89µM*	-3%
CCOc1ccccc1Nc1nnc(SCC(=O)Nc2nc(-c3ccc(OC)cc3)cs2)s1	x	x	-1%	25µM*	x	-18%
CC(/C=N/n1c(-c2cccnc2)n[nH]c1=S)=C\c1ccco1	x	x	-24%	x	x	x
O=C(CCl)N(Cc1ccccc1)c1ccccc1	x	x	-39%	0.079µM*	x	7%
SMILES	IMPase cell inh	12-hLO inh	NPSR antagonist	ALDH1A1 inh	HPGD block	IMPase Li cell
COC(=O)c1ccc([C@H]2Nc3ccc(S(=O)(=O)Nc4ccc(F)cc4)cc3[C@H]3C=CC[C@H]32)cc1	-6	x	x	x	x	x
COc1cccc2cc(C(=O)CC3(O)C(=O)N(Cc4ccccc4)c4ccccc43)c(=O)oc12 (configuration not stated)	-21	-4%	-9%[46.1 µM]	0.089µM*	-1%	1%[38.3 µM]
Cc1cc(NC(=O)C(C)SCC(=O)O)no1 (configuration not stated)	x	x	8%	2%	x	-7%
C(=C\c1nnc2c3ccccc3ncn12)/c1ccccc1	x	-3%	-12%	u	-30%	4%
CCC(=O)N1CCc2cc(S(=O)(=O)NCCCN3CCN(Cc4ccccc4)CC3)ccc21	u	0%	-1%[46.1 µM]	18µM*	-18%	81%[38.3 µM]
O=C(CSc1cccc2cccc(Cl)c12)NCc1cccs1	x	0%	-21%	-5%	10µM*	-2%
NC(=S)Nc1cc(Cl)cc(Cl)c1	x	x	1%	x	x	x
C=CCN(C)CCCNC(=O)/C=N/O	6	5%	-16%[46.1 µM]	7%	-4%	-3%
COCCNC(=O)/C(C#N)=C1\N=C(N)c2ccccc21	x	1%	-12%	u	14µM*	6%
CC(C)[C@H](NC(=O)OC(C)(C)C)c1nnc(S(=O)(=O)Cc2c(F)cccc2Cl)o1	-3	-8%	13µM*	0%	5µM*	48%[38.3 µM]
CCn1cc(C(=O)OC)c(=O)c2ccc(C)nc21	x	x	32%	0%	x	-2%
COc1ccc(C2Nc3ccccc3C(=O)N2Cc2ccco2)cc1COc1ccccc1F (configuration not stated)	6	-10%	-28%[46.1 µM]	u	u	20%[38.3 µM]
Cc1cc(NC(=O)CCC(=O)N(c2ccccc2)C(C(=O)NC2CCCC2)c2ccccc2)no1 (configuration not stated)	0[0.369 µM]	3%	-12%[46.1 µM]	25µM*	-6%	3%
C=CCCCCCCCC(=O)OC	x	x	-10%	18µM*	x	-1%
O=C(Oc1c(CN2CCOCC2)cc(Cl)c2cccnc12)c1ccccc1F	x	x	7.9µM*	-1%	x	18%
CCCC(=O)Nc1ccc(S(=O)(=O)N2CCOCC2)cc1	-3	3%	5%[46.1 µM]	3.2µM*	-4%	2%
CN(C)c1ccc(C(C#N)c2ccccc2)nn1 (configuration not stated)	x	x	4%	10µM*	x	-10%

Assay outcomes as filed in PubChem.
